PubChem BioAssay (NCI)
This is part of a sample that, as a whole, favours compounds with a hit. Of some 79,000 tested, about 15% had one in any assay. Values without a mark were called inactive. Active and inactive are the calls of the source. No stated cut-off is given here; in the data, active means growth inhibition above about 70%; inactive means the rest. Where a SMILES comes first, the peptide text is derived from it. [ ]: non-standard residue; d: D form. The star is where a group is joined. Phe(4-NO2) = N[CH](Cc1ccc([N+](=O)[O-])cc1)C(=O)O; Boc = CC(C)(C)OC(=O)*

What was measured:
[1] = NCI Yeast Anticancer Drug Screen. Data for the rad50 strain (AID 155);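 further: 0% = growth of vehicle-only cultures of the same strain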; details: S. cerevisiae rad50 strain growth inhibition, stronger effect = higher value
How it was run: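 Relative growth inhibition (compound vs vehicle) was measured in yeast with a defined repair-gene alteration.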

[2] = NCI Yeast Anticancer Drug Screen. Data for the mec2-1 strain (AID 157); details: S. cerevisiae mec2-1 strain, stronger effect = higher value
How it was run: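 Readout is yeast growth inhibition, normalised to vehicle-treated controls, in the mec2-1 strain exposed to compound.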

[3] = NCI Yeast Anticancer Drug Screen. Data for the sgs1 mgt1 strain (AID 161);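 further: 0% = growth of cultures given vehicle only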; details: S. cerevisiae sgs1 mgt1 strain, stronger effect = higher value
How it was run: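 Compounds are added to genetically altered yeast, and growth is compared with cultures given vehicle alone to give percent inhibition.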

[4] = NCI Yeast Anticancer Drug Screen. Data for the cln2 rad14 strain (AID 165);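 further: 0% = growth equal to vehicle treated cultures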; details: S. cerevisiae cln2 rad14 strain, stronger effect = higher value
How it was run: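 Relative to vehicle controls, growth inhibition of compound-treated cln2 rad14 yeast was recorded.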

[5] = NCI Yeast Anticancer Drug Screen. Data for the bub3 strain (AID 167); details: S. cerevisiae bub3 mutant strain, stronger effect = higher value
How it was run: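 Screening used yeast with an engineered genetic alteration affecting cell cycle control. Compound-exposed cultures were compared with vehicle cultures, and reduced growth was taken as inhibition.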

[6] = NCI Yeast Anticancer Drug Screen. Data for the mlh1 rad18 strain (AID 175); details: S. cerevisiae mlh1 rad18 strain growth inhibition, stronger effect = higher value
How it was run: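 Test agents were incubated with a yeast strain of defined genotype (DNA damage repair defect). Inhibition of growth was derived by comparison with vehicle-exposed cultures.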

[7] = at 5.0 µM (retest, dose inferred, filed as 0.5)
[8] = at 50.0 µM (retest, dose inferred, filed as 5.0)

| SMILES | growth inhibition [1, 7] | growth inhibition [1, 8] | growth inhibition ([1]; at 50.0 µM) | growth inhibition [2, 7] | growth inhibition [2, 8] | growth inhibition ([2]; at 50.0 µM) | growth inhibition [3, 7] | growth inhibition [3, 8] | growth inhibition ([3]; at 50.0 µM) | growth inhibition [4, 7] | growth inhibition [4, 8] | growth inhibition ([4]; at 50.0 µM) | growth inhibition [5, 7] | growth inhibition [5, 8] | growth inhibition ([5]; at 50.0 µM) | growth inhibition [6, 7] | growth inhibition [6, 8] | growth inhibition ([6]; at 50.0 µM) |
| --- | --- | --- | --- | --- | --- | --- | --- | --- | --- | --- | --- | --- | --- | --- | --- | --- | --- | --- |
| CCN(CC)CCSCCCNc1cc(C)nc2c1ccc1c2ccc2c(NCCCSCCN(CC)CC)cc(C)nc21 | 5% | 92% (active) | 97.3% (active) | 3% | 70% (active) | 97.4% (active) | -2% | 49% | 97.8% (active) | -3% | 42% | 72.5% (active) | 4% | 67% | 94.4% (active) | 8% | 94% (active) | 95.8% (active) |
| COc1ccc([N+](=O)[O-])cc1NC(=O)Nc1ccc(C(=O)OCC(C)C)cc1 | 11% | 36% | 48.8% | 3% | 53% | 70.2% (active) | 3% | 48% | 68.2% | -10% | 56% | 57% | -5% | 47% | 45.3% | 13% | 3% | 74.9% (active) |
| [N-]=[N+]=CC(=O)CCC(NC(=O)OCc1ccccc1)C(=O)OCc1ccccc1 (stereo not given) | 96% (active) | 99% (active) | 91.2% (active) | 97% (active) | 100% (active) | 93.1% (active) | 96% (active) | 99% (active) | 90.5% (active) | 96% (active) | 99% (active) | 90.9% (active) | 97% (active) | 100% (active) | 89% (active) | 97% (active) | 98% (active) | 90.8% (active) |
| Cc1cc2nc3[nH]c4c(Cl)cc(Cl)cc4c3nc2cc1C | 26% | 28% | -36.8% | 14% | 10% | -28.6% | 3% | 3% | -7.3% | -10% | 5% | 56.4% | -4% | 8% | -70.8% | 4% | 19% | -20.6% |
| ClC(Cl)(Cl)/C=C/c1cnc2ccccc2n1 | 2% | 99% (active) | 15.6% | 1% | 99% (active) | 5.95% | 1% | 99% (active) | 49.3% | -3% | 99% (active) | -2% | -3% | 99% (active) | 85.7% (active) | 3% | 99% (active) | 30.2% |
| O=C1C(Cl)=C(N2CCN(c3ccccn3)CC2)C(=O)c2ncccc21 | 40% | 94% (active) | 85.3% (active) | 21% | 98% (active) | 88.8% (active) | 23% | 97% (active) | 91% (active) | 10% | 96% (active) | 89.4% (active) | 50% | 98% (active) | 88.6% (active) | 34% | 97% (active) | 89.1% (active) |
| O=C(/C=C/c1cc(O)c(O)cc1O)OCCc1ccccc1 | 17% | 50% | 47.1% | 16% | 61% | 75.5% (active) | 20% | 64% | 69.8% | 32% | 33% | 53.7% | 25% | 68% | 66% | 21% | 75% (active) | 68.5% |
| CNC(=O)CCC(NC(=O)OC(C)(C)C)C(=O)NC(Cc1ccc([N+](=O)[O-])cc1)C(=O)NCC(=O)NC (stereo not given) (Boc-Glu(NHMe)-[Phe(4-NO2)]-Gly-NHMe; configuration not given here) | 9% | -1% | -5.5% | -3% | 2% | -1.65% | -7% | 3% | 8.8% | -4% | 4% | 37.6% | -15% | -1% | -1.9% | -9% | 6% | -8.8% |
| Cc1nc2ccc3c(ccc4nc(C)c(N=Nc5ccc(C(=N)N)cc5)c(O)c43)c2c(O)c1N=Nc1ccc(C(=N)N)cc1 | 5% | 89% (active) | 93.8% (active) | 0% | 95% (active) | 95.6% (active) | -1% | 70% (active) | 85.2% (active) | -4% | 81% (active) | 87% (active) | -6% | 58% | 93.3% (active) | 2% | 77% (active) | 90.7% (active) |
| C/C(=N/NC(=S)N(C)C)c1ccccc1O | 2% | 13% | -28.2% | -34% | 9% | 86.3% (active) | -43% | 16% | 52% | 18% | 3% | 77.9% (active) | -29% | 21% | 36.8% | -17% | 28% | 16.7% |
